ChEMBL document CHEMBL1157539, “Thousands of chemical starting points for antimalarial lead identification” (Nature, 2010)

What was measured:
Type in all cases: functional
[1] = system: Plasmodium falciparum; assay: GSK_TCMDC: Inhibition of Plasmodium falciparum 3D7 in whole red blood cells, using parasite LDH activity as an index of growth. Test compounds present at 2uM
[2] = system: Plasmodium falciparum; assay: GSK_TCMDC: Inhibition of Plasmodium falciparum Dd2 in whole red blood cells, using parasite LDH activity as an index of growth. Test compounds present at 2uM
[3] = system: HepG2; assay: GSK_TCMDC: Percent inhibition of human HepG2 cell line. Test compounds present at 10uM.

SMILES	Inhibition [1]	Inhibition [2]	Inhibition [3]
Cc1nc2ccc3ccc(CNc4ccc5c(c4)CN([C@H](CCC(=O)O)C(=O)O)C5=O)cc3c2c(=O)[nH]1	87%	90%	38%
CCOc1ccccc1CNc1nccc(NCc2ccccc2OC)n1	87%	66%	50%
Cl.c1ccc2c(Nc3ccc(OCCOCCOc4ccc(Nc5c6ccccc6nc6ccccc56)cc4)cc3)c3ccccc3nc2c1	100%	97%	38%
O=C(O)C(F)(F)F.OCCN1CCN(Cc2ccc(-c3cccc(-c4nc5cc(F)ccc5[nH]4)c3)cc2)CC1	100%	61%	21%
COc1ccc2nccc([C@@H](O)CN3CCC(NCCOc4cc(C(F)(F)F)ccc4F)CC3)c2c1.O=C(O)C(=O)O	100%	83%	13%
CN(C)C(C)(C)CN(Cc1ccc(-c2ccc(C(F)(F)F)cc2)cc1)C(=O)Cn1c(CCc2cccc(F)c2F)nc(=O)c2ccccc21.O=C(O)C(O)C(O)C(=O)O	95%	67%	64%
COc1ccc2nccc(N3CCC(NCCNCc4cc5c(cn4)OCCO5)C3)c2n1.Cl (configuration not stated)	99%	3%	8%
O=C(NCCN1CCCC1)N1CCCN(c2ncnc3cc(-c4ccc(Cl)cc4)sc23)CC1.O=C(O)C(F)(F)F	96%	32%	13%
O=C(NCc1ccc(Cl)c(Cl)c1)c1ccc(-c2nc3ccc(Cl)cc3[nH]2)cc1	96%	22%	20%
